Where “and” joins values, the source holds several entries; their conditions need not be identical. Equal entries are not always repeated. Inconclusive results are not listed. Values without a mark were called inactive. Calls of active or inactive are those of the source. Calls come from the whole dose curve; as a rule, active = well fitted curve in the direction sought with a large enough effect; inconclusive = small, poorly fitted or top-dose-only effect, or another doubt; inactive = no such curve, though single readings can be large; an effect the other way counts as inactive or inconclusive.

By viability is commonly meant a read-out of living cells in per cent, often relative to untreated cells.

Assay [1] deals with Cellular tumor antigen p53 (Homo sapiens) (UniProt P04637). The assay can be described thus: Primary qHTS for small molecule compounds that upregulate eGFP-tagged delta133p53alpha (in N-terminal) cells. (AID 2060322).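 For activation: 0% = DMSO vehicle and 100% = reference activator.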 Note: nearly all actives have a fitted effect of over 75% in size. As to conditions: NCI-H358 eGFP-delta133p53alpha fluorescence, 24 h; activation: stronger effect = higher value. The gist of the method:
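NCI-H358 cells pre-induced 24 h with 10 ng/ml doxycycline to express N-terminal eGFP-delta133p53alpha, then dosed 24 h at 37C without doxycycline; fixed, Hoechst-stained, GFP intensity by laser scanning cytometry, normalized to DMSO (0%) and 57.5 uM 5-azacytidine (100%).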

A short description of assay [2]: BET inhibitor-based combinations targeting novel dependencies in MECOM-rearranged (r) AML: SET-2 cell line (AID 2202231).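 For viability: plate controls were DMSO treated cells for no effect and wells without cells for full effect.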 Note: nearly all actives have a fitted effect of over 35% in size. Conditions: SET-2 AML cells viability, CellTiter-Glo luminescence, 48 h; viability: stronger effect = lower value, concentration not given here. In a few lines: (§1)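 Readout: CellTiter-Glo luminescence. Exposure: 48 h, 11 concentrations, 500 cells/well. Metric: AUC and within-line Z-AUC after DMSO/empty-well normalization.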
(Cellular ATP, detected with luciferase, serves as a proxy for viable cell number.)

Assay [3] is described as follows: BET inhibitor-based combinations targeting novel dependencies in MECOM-rearranged (r) AML: MV-4-11 cell line (AID 2202233). Note: nearly all actives have a fitted effect of over 45% in size. As to conditions: MV-4-11 AML viability, CellTiter-Glo luminescence, 48 h; series mostly up to 46 µM. In a few lines: (§2)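 Seeding density was 500 cells/well, and drug exposure lasted 48 hr under standard culture conditions. Read-out used CellTiter-Glo reagent with a 15 min room-temperature incubation before luminescence measurement; AUC and Z-AUC summarize the normalized responses.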

Assay [4] can be described thus: BET inhibitor-based combinations targeting novel dependencies in MECOM-rearranged (r) AML: HNT-34 cell line (AID 2202234). Note: nearly all actives have a fitted effect of over 35% in size. As to conditions: HNT-34 AML viability, CellTiter-Glo luminescence, 48 h; series mostly up to 46 µM. The gist of the method:
as §2

The nature of assay [5]: BET inhibitor-based combinations targeting novel dependencies in MECOM-rearranged (r) AML: UCSD-AML1 cell line (AID 2202235). Note: nearly all actives have a fitted effect of over 40% in size. Conditions: UCSD-AML1 AML cells viability, CellTiter-Glo, 48 h; series mostly up to 46 µM. In a few lines:
as §2

Assay [6] in a line: BET inhibitor-based combinations targeting novel dependencies in MECOM-rearranged (r) AML: AML-191 cell line (AID 2202236; note: nearly all actives have a fitted effect of over 35% in size). Conditions: AML-191 viability, CellTiter-Glo luminescence, 48 h; series mostly up to 46 µM. In a few lines: as §1
Assay [7] can be described thus: BET inhibitor-based combinations targeting novel dependencies in MECOM-rearranged (r) AML: AML-194 cell line (AID 2202237; note: nearly all actives have a fitted effect of over 40% in size). As to conditions: AML-194 (MECOM-r AML) viability, CellTiter-Glo, 48 h; series mostly up to 46 µM. The gist of the method:
as §1

A short description of assay [8]: BET inhibitor-based combinations targeting novel dependencies in MECOM-rearranged (r) AML: OCI-AML3 cell line (AID 2202232). Note: nearly all actives have a fitted effect of over 35% in size. As to conditions: CellTiter-Glo luminescence, 48 h; Potency: OCI-AML3 viability; series mostly up to 46 µM. The gist of the method:
as §1
Potency is the fitted concentration of half-maximal effect.

Sequence of Cellular tumor antigen p53 (Homo sapiens) (P04637 whole entry, looked up): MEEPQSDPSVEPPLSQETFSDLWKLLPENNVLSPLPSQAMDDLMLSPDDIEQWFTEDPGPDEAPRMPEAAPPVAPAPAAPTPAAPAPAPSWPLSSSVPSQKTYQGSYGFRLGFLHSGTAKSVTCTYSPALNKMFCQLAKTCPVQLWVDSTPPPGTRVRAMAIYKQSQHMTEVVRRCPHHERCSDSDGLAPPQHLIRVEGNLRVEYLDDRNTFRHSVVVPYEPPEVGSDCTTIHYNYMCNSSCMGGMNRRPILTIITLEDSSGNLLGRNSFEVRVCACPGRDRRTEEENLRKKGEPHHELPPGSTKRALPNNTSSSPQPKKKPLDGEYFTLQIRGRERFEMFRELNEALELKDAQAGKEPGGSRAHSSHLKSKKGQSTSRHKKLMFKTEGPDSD

For the compound `CCN1CCN(C(=O)N[C@@H](C(=O)N[C@@H]2C(=O)N3C(C(=O)O)=C(CSc4nnnn4C)CS[C@H]23)c2ccc(O)cc2)C(=O)C1=O`, in assay [1], the activation was -7.34%. For the same compound, the viability in assay [2] is 99.4%. Moreover, the Potency entry in assay [3], in assay [4], in assay [5] and in assay [6] was “inactive” each time.

In the case of `O=C1NCCc2[nH]c(-c3ccncc3)cc21`, the Potency in assay [1] was 7.69 µM (active); in assay [2], 3.72 µM (active); in assay [3], 1.86 µM (active); in assay [4], 3.32 µM (active); in assay [5] it was 2.63 µM (active); in assay [6], 1.66 µM (active). Moreover, in assay [7], the Potency is 2.63 µM (active).

Regarding `Cc1cc(O)c2c(c1)C(=O)c1cccc(O)c1C2=O`, the activation in assay [1] was 32.6%. Besides, the viability in assay [2] is 116%. The Potency entry in assay [3], in assay [4], in assay [5], in assay [6] and in assay [7] was “inactive” in each case.

As for `Cc1ccc(-n2nc(C(C)(C)C)cc2NC(=O)Nc2ccc(OCCN3CCOCC3)c3ccccc23)cc1`, in assay [1], the activation is 23.4%. For the same compound, the viability in assay [2] was 102%. Also, the Potency in assay [8] was 18.6 µM (active). Also, the Potency result in assay [5] and in assay [7] was “inactive” in each case.

As for `C#CCC(Cc1cnc2nc(N)nc(N)c2n1)c1ccc(C(=O)N[C@@H](CCC(=O)O)C(=O)O)cc1` (stereo partly drawn), the activation in assay [1] was -21.3%. The Potency in assay [2] is 0.0019 µM (active); in assay [3] it was 0.0053 µM (active).

As to `COc1ccc2nc3cc(Cl)ccc3c(Nc3cc(CN4CCCC4)c(O)c(CN4CCCC4)c3)c2n1`, the activation in assay [1] was 55.3%. For the same compound, the Potency in assay [2] was 7.42 µM (active); in assay [3], 4.68 µM (active); in assay [4], 11.8 µM (active); in assay [5], 8.33 µM (active); in assay [6], 10.5 µM (active); in assay [7] it was 10.5 µM (active).

Take `O=c1cc(-c2ccccc2)oc2cc(O)cc(O)c12`: the activation in assay [1] was 3.3%. Also, the viability in assay [2] is 85.1%. The Potency in assay [3] was 16.6 µM (active); in assay [4] it was 23.5 µM (active).

Consider `CC(C)(C)NC(=O)[C@H]1CC[C@H]2[C@@H]3CC[C@H]4NC(=O)C=C[C@]4(C)[C@H]3CC[C@]12C`, for which the activation in assay [1] is -14.2% and -4.21%. The viability in assay [2] is 98.4%. In addition, the Potency entry in assay [8], in assay [6] and in assay [7] was “inactive” each time.

For `C[C@H](CCC(=O)O)[C@H]1CCC2C3C[C@H](O)[C@@H]4C[C@H](O)CC[C@]4(C)C3CC[C@@]21C` (stereo partly drawn), in assay [1], the activation is 10.8%. Further, the viability in assay [2] was 119%. In addition, the Potency entry in assay [3], in assay [4], in assay [5], in assay [6] and in assay [7] was “inactive” each time.

Take `CCC(=O)O[C@]1(C(=O)CCl)[C@@H](C)C[C@H]2[C@@H]3CCC4=CC(=O)C=C[C@]4(C)[C@@]3(F)[C@@H](O)C[C@@]21C`: the activation in assay [1] is 6.69% and -0.269%. Further, the viability in assay [2] was 97.3%. Moreover, the Potency in assay [3] and in assay [4] was 20.9 µM (active) throughout. In assay [5], the Potency entry is “inactive”.

With `Cc1cc2c(cc1CC(=O)c1sccc1S(=O)(=O)Nc1onc(C)c1Cl)OCO2`, the activation in assay [1] was -10% and -11%. In addition, the viability in assay [2] is 68.3%. Also, the Potency result in assay [3], in assay [4], in assay [5] and in assay [6] was “inactive” throughout.

Turning to `Cc1nc(-c2ccc(OCC(C)C)c(C#N)c2)sc1C(=O)O`, the activation in assay [1] was 4.32% and -8.37%. Besides, in assay [2], the viability was 109%. Moreover, the Potency result in assay [8], in assay [5], in assay [6] and in assay [7] was “inactive” each time.

On to `CCC(=O)O[C@]1(C(=O)SCF)[C@H](C)C[C@H]2[C@@H]3C[C@H](F)C4=CC(=O)C=C[C@]4(C)[C@@]3(F)[C@@H](O)C[C@@]21C`, for which the activation in assay [1] was 17.6% and 0.401%. Also, in assay [2], the viability was 114%. Besides, the Potency entry in assay [3], in assay [4], in assay [5] and in assay [6] was “inactive” in each case.

Turning to `Fc1ccc(Cl)cc1-c1nc(Nc2ccncc2)c2nccnc2n1`, in assay [1], the activation was 0.772%. Besides, the viability in assay [2] was 110%. Moreover, the Potency result in assay [3], in assay [4], in assay [5], in assay [6] and in assay [7] was “inactive” each time.

In the case of `COc1cc2nccc(Oc3ccc(NC(=O)Nc4ccc(F)cc4F)c(F)c3)c2cc1OC`, the activation in assay [1] was 5.39%. In assay [2], the viability was 108%. Also, the results for the Potency in assay [3], in assay [4] and in assay [5] were 0.0934 µM (active), 1.66 µM (active) and 2.09 µM (active), respectively.

Consider `CCCNS(=O)(=O)Nc1ncnc(OCCOc2ncc(Br)cn2)c1-c1ccc(Br)cc1`, for which the activation in assay [1] is -5.9%. For the same compound, in assay [2], the viability was 97.8%. In addition, the Potency entry in assay [8] and in assay [7] was “inactive” each time.

With `COc1cc(F)c(C(C)C)cc1-c1ccc(C(F)(F)F)cc1CN1C(=O)O[C@H](c2cc(C(F)(F)F)cc(C(F)(F)F)c2)[C@@H]1C`, the activation in assay [1] was -9.08%. The viability in assay [2] is 105%. Moreover, the Potency entry in assay [8], in assay [5], in assay [6] and in assay [7] was “inactive” throughout.

As for `CN1c2cc(O)c(N=NC(N)=O)cc2CC1S(=O)(=O)O` (stereo not drawn), in assay [1], the activation was 16.4%. Besides, in assay [2], the viability is 89.9%. The Potency entry in assay [8], in assay [5], in assay [6] and in assay [7] was “inactive” each time.

With `COc1cc(C[C@@H](CO)[C@H](CO)Cc2ccc(O)c(OC)c2)ccc1O`, the activation in assay [1] was -3.34%. In addition, in assay [2], the viability was 120%. For the same compound, the Potency entry in assay [3], in assay [4], in assay [5] and in assay [6] was “inactive” in each case.

For the origin of these results see PubChem BioAssay (NCATS).
